# From PubChem
# PTHR1 ag: agonists of human PTHR1 parathyroid hormone receptor. Potency, µM (titrated, usually from 115 µM), for inactives: at the top dose activation, actives largely listed as activators. AID 743266. actives 0.075% (n = 410,000). HEK293 GP2 PTHR1 cells, GloSensor cAMP luminescence, 1 h. Q03431; note: potency is the fitted concentration of half-maximal effect; nearly all actives have a fitted effect of over 55% in size
#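 HEK-293-derived GP2 cells expressing PTHR1 and a GloSensor cAMP reporter, 3,000/well, plated overnight, given luciferin plus IBMX (each 0.5 mM as added) for 1 h at 37 °C, then compound for 1 h at 37 °C. Luminescence was read after 15 min at room temperature.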
# RXFP1 antagonist: RXFP1 (human) relaxin receptor antagonism; Q9HBX9; HEK293-RXFP1, relaxin-stimulated cAMP HTRF, 30 min; active compounds read low; activity change, negative = inhibition, % at 57.5 µM; actives 0.59% (n = 350,000); AID 1259400;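 active = activity change of -60% or lower, but not beyond a set lower limit; inconclusive = change between -60% and -40%, or beyond the set limit; inactive = change above -40%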; note: % is set by controls: 0 for no effect and ±100 for the full control effect
# RXFP1 ag: RXFP1 (human) receptor agonism; AID 2676; Potency, µM (series often up to 57.5 µM), for inactives: at the top dose activation, most hits filed as activators; HEK293T-RXFP1 cAMP TR-FRET, 30 min; response scale: percent of porcine relaxin response, buffer zero; actives 0.3% (n = 370,000); note: potency is the fitted concentration of half-maximal effect; % is set by controls: 0 for no effect and ±100 for the full control effect; nearly all actives have a fitted effect of over 60% in size
#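 Agonist response is measured as cAMP accumulation in an RXFP1-transfected HEK293T line under PDE4 inhibition. Values are scaled between buffer-only and 29 nM porcine relaxin, and EC50s come from standard Hill equation fits.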
# TCR act: activators of T cell receptors; AID 504894; Potency, µM (top dose mostly 9.22 µM), for the others: top-dose activation of IL-2 secretion, hits mostly activators; primary human leukocytes, anti-CD3, IL-2 HTRF, 48 h; 330,000 tested, under 10 active; note: % of control where 0% means no effect
#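 48 hr co-incubation of compounds, a-CD3 beads and primary human leukocytes; IL-2 quantified homogeneously by HTRF with anti-IL-2 K and d2 conjugates.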
# NPSR antagonist: blocks cAMP signaling of the human neuropeptide S receptor | CHO-NPSR cells, cAMP TR-FRET, antagonist mode | actives 1% (n = 220,000) | Potency, µM (series often up to 38.3 µM), inactives show top-dose activity change, negative = inhibition, most hits filed as inhibitors | AID 1461 | Q6W5P4; note: potency is the fitted concentration of half-maximal effect; % is set by controls: 0 for no effect and ±100 for the full control effect; nearly all actives have a fitted effect of over 50% in size
# Target sequence (Q6W5P4 whole entry, looked up): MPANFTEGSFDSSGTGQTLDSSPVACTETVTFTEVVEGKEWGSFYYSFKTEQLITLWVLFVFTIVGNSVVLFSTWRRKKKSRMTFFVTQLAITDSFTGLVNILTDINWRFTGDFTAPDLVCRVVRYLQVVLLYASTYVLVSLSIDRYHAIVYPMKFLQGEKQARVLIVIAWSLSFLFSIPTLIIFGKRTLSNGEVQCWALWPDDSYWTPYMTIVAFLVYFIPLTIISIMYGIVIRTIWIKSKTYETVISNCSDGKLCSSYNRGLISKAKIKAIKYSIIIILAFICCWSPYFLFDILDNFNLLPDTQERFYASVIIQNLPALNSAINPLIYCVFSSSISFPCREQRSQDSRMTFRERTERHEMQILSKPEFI
# TSHR antag: antagonists of human thyroid stimulating hormone receptor | AID 504810 | activity change, negative = inhibition, % at 11.5 µM | TSHR-expressing cells, TSH-stimulated cAMP HTRF, 2 h; active compounds read low | P16473 | actives 0.2% (n = 330,000);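 active = activity change below a set negative limit, meaning inhibition stronger than a set level, cut at about -70% in these data; inconclusive = activity change between two set negative limits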; note: % is set by controls: 0 for no effect and ±100 for the full control effect
#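 TSHR-expressing cells, 200/well, pre-treated with compound, then stimulated with EC80 TSH (4nM final) for 2 hours at 37 deg C. cAMP measured by competitive HTRF: anti-cAMP cryptate antibody in lysis buffer plus cAMP-d2, read after 30 minutes at room temperature.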
# Starred values were filed as active, the others as inactive; i = inactive; ? = inconclusive; . = no result shown; [ ] = another dose, or the depositor's remark. Many of the other results were omitted from the sample, so hits are more common in it than they were. Unless noted, calls come from the whole dose curve; as a rule, active = well fitted curve in the direction sought with a large enough effect; inconclusive = small, poorly fitted or top-dose-only effect, or another doubt; inactive = no such curve, though single readings can be large; an effect the other way counts as inactive or inconclusive.
SMILES,PTHR1 ag,RXFP1 antagonist,RXFP1 ag,TCR act,NPSR antagonist,TSHR antag
C[C@@H]1CC2=CC(=O)CC[C@@H]2[C@H]2CC[C@@]3(C)[C@@H](CC[C@]3(C)O)[C@@H]21,.,-12,.,.,.,.
N#CC(C#N)=NNc1ccc(S(N)(=O)=O)cc1,-22%,-7,0%,-3%,-25%,-2
C=CCC1(C(C)CC)C(=O)NC(=O)NC1=O (stereo unspecified),.,-23,.,.,.,.
NS(=O)(=O)c1ccc(N=Cc2c(O)n(C3CCCCC3)c(=O)n(C3CCCCC3)c2=O)cc1,-19%,-8,1%,1%,10µM*,-3
N[C@@H](Cc1ccc(Oc2cc(I)c(O)c(I)c2)c(I)c1)C(=O)O,.,-32,.,.,.,.
CCNC(C)Cc1ccc2c(c1)OCO2 (stereo unspecified),.,8,.,.,.,.
O=C(O)c1sc2cc(Cl)ccc2c1Cl,.,.,14µM*,.,-27%,-9
O=c1[nH]c2ccccc2n1C1CCNCC1,.,17,.,.,.,.
C[C@]12CC[C@H](O)C[C@H]1CC[C@@H]1[C@@H]2CC[C@]2(C)[C@@H](C3=CC(=O)OC3)CC[C@]12O,-12%,.,0%,3%,.,-78*
CC[C@@]1(O)C(=O)OCc2c1cc1n(c2=O)Cc2cc3c(N)cccc3nc2-1,45µM*,.,28%,-4%,-28%,-26
Cc1ccccc1-[n+]1c(-c2ccccc2)cc(-c2ccccc2)cc1-c1ccccc1,-58%,.,0%,11%,.,-75*
COCCCNC(=O)c1c(NC(=O)c2ccco2)n(Cc2ccccc2)c2nc3ccccc3nc12,-31%[57.5 µM],11,4%,-19%,13µM*,-6
CC(=O)c1ccc2c(c1)C1C(Cl)C(Sc3ccccc3[N+](=O)[O-])CC1C(c1ccccc1)N2 (stereo unspecified),-5%[57.5 µM],-81*,-8%,-10%,?,-20
Cc1ccc(NC(=O)Cn2c(=O)oc3cc(S(=O)(=O)N4CCCCCC4)ccc32)cc1Cl,-31%,-9,2%,.,.,.
O=C1C=CC2C3C(=O)N(c4ccccc4)C(=O)C3C1N2Cc1ccccc1 (stereo unspecified),-44%,-108*,.,-5%,.,.
CNc1ccc2oc(C[C@H]3O[C@@]4(CC[C@H]3C)O[C@H]([C@H](C)C(=O)c3ccc[nH]3)[C@H](C)C[C@H]4C)nc2c1C(=O)O,-60%,.,0%,13%,7.9µM*,-90*
COC(=O)C1=C(c2ccc(-c3ccccc3)c(F)c2)C[C@@H]2CC[C@H]1N2C(=O)NCCOc1ccccc1,i,.,1%,3%,.,-89*
Cc1ccc(F)cc1NC(=O)c1ccc(Cn2nc(N3CCN(c4ccccc4)CC3)ccc2=O)o1,-37%,?,-3%,.,.,.
O=c1[nH]c2ccccc2n1C1CCN(CCCC(c2ccc(F)cc2)c2ccc(F)cc2)CC1,-49%,-68*,6%,-3%,6.3µM*,-20
C[C@]12CC[C@H](O)C[C@H]1CC[C@@H]1[C@@H]2C[C@@H](O)[C@]2(C)[C@@H](C3=CC(=O)OC3)CC[C@]12O,-40%,.,0%,-1%,.,-75*
Oc1c(Cl)cc(Cl)cc1CN1CCN(Cc2ccccc2)CC1,i,0,1%,.,-23%[46.1 µM],5
O=[N+]([O-])/C=C/c1c(OCc2ccccc2)ccc2ccccc12,.,.,0%,.,6.3µM*,-5
CC(C)OCCCNC(=O)c1c(N)n(Cc2cccs2)c2nc3ccccc3nc12,-25%[57.5 µM],-4,4%,-6%,10µM*,10
CC(C)=CC1C(C(=O)OCN2C(=O)C3=C(CCCC3)C2=O)C1(C)C (stereo unspecified),.,-95*,.,.,.,.
Clc1cccc(CNCCc2c[nH]c3ccccc23)c1,i,-84*,1%,7%,.,-3
SMILES,PTHR1 ag,RXFP1 antagonist,RXFP1 ag,TCR act,NPSR antagonist,TSHR antag
NC(=O)Cn1cc(C(=O)c2ccccc2)c2ccccc21,i,-3,-1%,-1%,.,-15
CC(C)CNC(=O)c1c(N)n(Cc2ccco2)c2nc3ccccc3nc12,-3%,4,2%,7%,10µM*,-9
CCOC(=O)C1(CCc2ccccc2)CCN(Cc2cccc3c2OCO3)CC1,-82%,?,-1%,-28%,?,1
FC(F)(F)c1ccc(CNCCc2c[nH]c3ccccc23)cc1,-92%,-6,2%,-10%,.,33
COc1cc(CC(C)N)c(OC)cc1Br (stereo unspecified),.,15,.,.,.,.
CN1C(=O)c2ccccc2Sc2ccc(NC(=O)N3CCN(c4ccccc4)CC3)cc21,-94%,-22,-8%,.,.,.
CCC1CC2CC3c4[nH]c5ccc(OC)cc5c4CCN(C2)C13 (stereo unspecified),.,-31,.,.,.,.
CCc1ccccc1N1C(=O)N(Cc2ccccc2C)c2ccccc2S1(=O)=O,-31%,.,1%,.,.,.
CC(C(=O)c1ccccc1)N(C)C (stereo unspecified),.,2,.,.,.,.
O=c1oc2ccccc2c(O)c1C(CC(O)c1ccc(-c2ccc(Br)cc2)cc1)c1ccccc1 (stereo unspecified),.,-64*,.,.,.,.
O=C(O)c1ccc(=O)[nH]c1,.,8,.,.,.,.
CC1(C)C(C(=O)N2CCN(c3ccc(Cl)cc3)CC2)C1(C)C,-16%,-19,6%,-2%,.,-2
Cc1nc2c(=O)n(C)c(=O)nc-2n(C)n1,-31%,16,0%,-9%[46.1 µM],?,31
Clc1ccc(C(c2ccc(Cl)cc2)n2cc[n+](CC(OCc3ccc(Cl)cc3Cl)c3ccc(Cl)cc3Cl)c2)cc1 (stereo unspecified),-26%,.,1%,-1%,13µM*,-5
Cn1cc[n+](C)c1P(=S)(c1ccccc1)c1ccccc1,i,-6,2%,-1%,5µM*,-5
O=C1C(=O)c2ccccc2-c2ccccc21,-55%,.,0%,-1%,3.2µM*,?
O=C1CC(N2CCC(n3c(=O)[nH]c4ccccc43)CC2)C(=O)N1c1ccc(F)cc1 (stereo unspecified),-13%,3,0%,3%,-12%[46.1 µM],16
CN1CC[C@]23c4c5ccc(O)c4OC2C(O)CCC3[C@H]1C5 (stereo partly specified),.,16,.,.,.,.
C[C@@H]([C@@H](O)c1ccccc1)N(C)C(=O)Cc1ccccc1,i,.,.,7%,.,.
